PubChem BioAssay (NCATS)
Several values for one entry are separate records, joined by “and”; a condition that tells them apart may be missing. Equal values may be shown once. Records with an inconclusive call do not appear. A call without a number means that no potency is given here. Activity calls are given as the source filed them. Unless noted, calls come from the whole dose curve.

Assays:
[1] = qHTS for Inhibitors of the Functional Ribonucleoprotein Complex (vRNP) of Lassa (LASV) Arenavirus: LASV Primary Screen - GLuc reporter signal (AID 1347082; calls by dose curve; tested in HEK293 reporter line; note: nearly all actives have a fitted effect of over 60% in size)
[2] = target: Nucleoprotein (Lymphocytic choriomeningitis virus (strain Armstrong)) (UniProt P09992); assay: qHTS for Inhibitors of the Functional Ribonucleoprotein Complex (vRNP) of Lymphocytic Choriomeningitis Arenaviruses (LCMV): LCMV Primary Screen - GLuc reporter signal (AID 1347086); note: nearly all actives have a fitted effect of over 70% in size
[3] = qHTS for Inhibitors of the Functional Ribonucleoprotein Complex (vRNP) of Lymphocytic Choriomeningitis Arenaviruses (LCMV): Viability assay - alamar blue signal for LCMV Primary Screen (AID 1347085; calls by dose curve; tested in HEK293 reporter line; note: nearly all actives have a fitted effect of over 80% in size; note: potency is the fitted concentration of half-maximal effect)
[4] = Primary qHTS for inhibitors of SARS-S pseudo-typed particle cell entry (AID 1479145); note: nearly all actives have a fitted effect of over 45% in size; note: potency is the fitted concentration of half-maximal effect
[5] = Primary qHTS for Huh7 cytotoxicity: counterscreen for inhibitors of MERS-S pseudotyped particle cell entry (AID 1479147); settings: outcome: dose series up to 57.1 µM unless noted
[6] = Primary qHTS for Vero E6 cytotoxicity: counterscreen for inhibitors of SARS-S pseudo-typed particle cell entry (AID 1479150); settings: outcome: dose series up to 57.1 µM unless noted
[7] = Cytotoxicity counterscreen for inhibitors of SARS-CoV-2 cell entry (AID 1645845); note: nearly all actives have a fitted effect of over 50% in size; note: potency is the fitted concentration of half-maximal effect
Method in brief: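 48 h compound treatment (after 1 h preincubation), HEK293-ACE2 cells, 37 C/5% CO2; ATP luminescence endpoint; normalized to cell wells and media blanks.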

[8] = Primary qHTS to identify inhibitors of SARS-CoV-2 cell entry (AID 1645846); settings: activity change, negative = inhibition: at 57.1 µM (top of the series) unless noted; note: nearly all actives have a fitted effect of over 45% in size; note: potency is the fitted concentration of half-maximal effect
Method in brief: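 HEK293-ACE2 (Expi293F, stable hACE2), 1500 cells/well, o/n 37C; cpd 23 nL pin, 1 h; MLV-PP w/ SARS-CoV-2-S (Wuhan-Hu-1, Δ19 C-term); 48 h 37C; Bright-Glo luminescence; normalized vs S-PP and bald PP.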

[9] = VSVG counterscreen qHTS to identify inhibitors of SARS-CoV-2 cell entry (AID 1645847); note: nearly all actives have a fitted effect of over 65% in size; note: potency is the fitted concentration of half-maximal effect
Method in brief: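 Expi293F/hACE2 cells, overnight plating; cpd 1 h, 37C/5% CO2; + VSV-G PP (MLV pseudotyping), 48 h; supernatant removed, Bright-Glo luciferase read. Norm: VSV-G PP and bald PP wells.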

[10] = Confirmatory qHTS for VERO E6 Cytotoxicity Assay: Counterscreen for SARS-CoV-2 CPE Assay (AID 1508605); note: potency is the fitted concentration of half-maximal effect; nearly all actives have a fitted effect of over 60% in size
[11] = Inducers of the Endoplasmic Reticulum Stress Response (ERSR) in human glioma: Validation (AID 504836; active = well fitted curve in the direction sought with a large enough effect)
Method in brief: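 ERSR induction read as luciferase luminescence (Bright-Glo, 10 min at room temperature) in stably transfected human U87-MG glioma cells exposed to compounds for 16 h, using GRP78 as sensor.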

[12] = Validation screen for inhibitors of Lassa infection (AID 463096)
[13] = Primary qHTS for inhibitors of MERS-S pseudo-typed particle cell entry (AID 1479149); note: nearly all actives have a fitted effect of over 60% in size
[14] = qHTS Assay for Lipid Storage Modulators (AID 1519); settings: Drosophila S3 cells, BODIPY lipid droplet/cell ratio, laser cytometry, cells loaded with oleic acid
Method in brief: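 Cells seeded at 5,000 per well were treated with compounds over a concentration series and loaded with oleic acid (400 uM, as added). Lipid droplet fluorescence (488 nm excitation, 500-530 nm channel) was read by laser-scanning cytometry and normalized to 20 uM Triacsin C.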

[15] = qHTS profiling of the MIPE4 collection as inhibitors of Plasmodium falciparum (3D7) proliferation (AID 743344; call rule not given here); settings: P. falciparum 3D7 in erythrocytes, SYBR Green DNA fluorescence, 72 h; at 28.5 µM (top of the series) unless noted
Method in brief: (§1)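 Erythrocytes infected with P. falciparum (0.3% parasitemia, 2.5% hematocrit) incubated with compounds 72 h at 37 C, 5% CO2. Lysis with saponin/Triton buffer containing SYBR Green I, overnight at room temperature in the dark; DNA fluorescence (485/535 nm) normalised to 0.29 uM artemisinin and DMSO.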

[16] = qHTS profiling of the MIPE4 collection as inhibitors of Plasmodium falciparum (DD2) proliferation (AID 743345; call rule not given here); settings: P. falciparum Dd2 in erythrocytes, SYBR Green DNA, 72 h; at 28.5 µM (top of the series) unless noted
Method in brief: as §1

[17] = qHTS profiling of the MIPE4 collection as inhibitors of Plasmodium falciparum (DD2) proliferation (Rep 2) (AID 743346; call rule not given here); settings: P. falciparum Dd2 in erythrocytes, SYBR Green DNA, 72 h; at 28.5 µM (top of the series) unless noted
Method in brief: as §1

[18] = Confirmatory qHTS to identify inhibitors of SARS-CoV-2 cell entry (AID 1645844); note: nearly all actives have a fitted effect of over 45% in size
Method in brief: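 Luminescence from a luciferase reporter, read 48 hr after pseudotyped-particle addition, gives entry signal, normalised to spike-bearing PP wells and bald PP lacking fusion protein wells. Cells are Expi293F stably expressing human ACE2, compound-pretreated 1 hr.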

Nucleoprotein (Lymphocytic choriomeningitis virus (strain Armstrong)), sequence (P09992 whole entry, looked up): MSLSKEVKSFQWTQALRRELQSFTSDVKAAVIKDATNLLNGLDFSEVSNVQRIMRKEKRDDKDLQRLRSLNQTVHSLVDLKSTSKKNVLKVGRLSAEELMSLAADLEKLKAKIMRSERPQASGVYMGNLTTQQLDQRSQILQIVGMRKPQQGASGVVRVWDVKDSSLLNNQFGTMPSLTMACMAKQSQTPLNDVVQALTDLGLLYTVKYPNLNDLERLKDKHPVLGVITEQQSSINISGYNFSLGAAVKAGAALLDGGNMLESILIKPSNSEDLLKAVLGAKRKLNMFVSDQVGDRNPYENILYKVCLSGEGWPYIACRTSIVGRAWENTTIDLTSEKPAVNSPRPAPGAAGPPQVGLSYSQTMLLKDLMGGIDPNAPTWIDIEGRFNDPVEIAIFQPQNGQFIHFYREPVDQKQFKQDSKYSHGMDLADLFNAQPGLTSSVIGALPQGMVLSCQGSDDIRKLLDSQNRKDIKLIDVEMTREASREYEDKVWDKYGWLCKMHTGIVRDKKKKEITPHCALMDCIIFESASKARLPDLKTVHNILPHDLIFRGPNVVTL

O=c1cccc2c1c1cc[nH]c3ccc(=O)n2c31
Potency [1]: inactive | Potency [2]: inactive

COc1cc2nccc(Oc3ccc(NC(=O)NC4CC4)c(Cl)c3)c2cc1C(N)=O
Potency [1]: inactive | Potency [3]: 19.3 µM (active) | Potency [4]: 3.55 µM (active) | outcome [5]: inactive | outcome [6]: inactive | Potency [7]: inactive | activity change, negative = inhibition [8]: -21.3% | Potency [9]: 19.2 µM (active)

Nc1ncnc2c1c(-c1cccc(OCc3ccccc3)c1)cn2C1CC(CN2CCCC2)C1 (configuration not stated)
Potency [1]: inactive | Potency [3]: 27.3 µM (active) | Potency [10]: 12.6 µM (active) | Potency [8]: 14.1 µM (active)

CC(C)NC[C@@H](O)c1ccc(O)c(O)c1
outcome [11]: inactive | Potency [1]: inactive | Potency [3]: inactive | Potency [2]: inactive

O=C1NCc2c1c1c3ccccc3[nH]c1c1[nH]c3ccccc3c21
Potency [1]: inactive | Potency [2]: inactive

c1nc2nc(Nc3ccc(N4CCOCC4)cc3)nc(NC3CCCCC3)c2[nH]1
Potency [1]: inactive | Potency [7]: inactive

Nc1ncnc2nc(-c3ccc(N4CCOCC4)nc3)cc(-c3cccc(Br)c3)c12
outcome [11]: inactive | Potency [1]: inactive | Potency [2]: inactive | Potency [7]: inactive | activity change, negative = inhibition [8]: -21.9%

Cc1ccc(/C=N/NC(=O)c2ccccc2Oc2ccccc2)o1
Potency [1]: inactive | Potency [2]: inactive | Potency [7]: inactive | Potency [8]: inactive

CN1CCCN(C(=O)c2cccc(-c3ccc(C=C4C(=O)Nc5ccc(Cl)cc54)o3)c2)CC1
Potency [1]: inactive | Potency [2]: inactive

NC(=NCCCCCCN=C(N)N=C(N)Nc1ccc(Cl)cc1)N=C(N)Nc1ccc(Cl)cc1
Potency [1]: inactive | Potency [2]: inactive | Potency [8]: 17.8 µM (active)

c1ccc(-c2oc3ncnc(NC[C@@H]4CCCO4)c3c2-c2ccccc2)cc1
Potency [1]: inactive | Potency [2]: inactive | activity change, negative = inhibition [8]: -93.9%

COc1ccc2nc3cc(Cl)ccc3c(Nc3cc(CN4CCCC4)c(O)c(CN4CCCC4)c3)c2n1
Potency [1]: inactive | Potency [2]: inactive

C=C1C([C@@]2(C)C(OC(C)=O)CC(=O)O[C@@](C)(COC(C)=O)C2CC(=O)OC)C(OC=O)C(OC(=O)C(O)C(C)CC)[C@]2(C)C(c3ccoc3)CC(=O)C12O (some centres not stated)
Potency [1]: inactive | Potency [2]: inactive

CC(=O)O[C@H]1C(=O)[C@@]2(C)C([C@H](OC(=O)c3ccccc3)[C@]3(O)C[C@H](OC(=O)[C@H](O)[C@@H](NC(=O)c4ccccc4)c4ccccc4)C(C)=C1C3(C)C)[C@]1(OC(C)=O)CO[C@@H]1C[C@@H]2O (some centres not stated)
Potency [12]: inactive | outcome [11]: inactive | Potency [1]: inactive | Potency [2]: inactive | outcome [5]: inactive | Potency [13]: inactive | outcome [6]: inactive | Potency [7]: inactive | activity change, negative = inhibition [8]: -37.1% and -87.7% | Potency [9]: 0.0681 µM (active)

Nc1ncnc2n[nH]c(Nc3ccc(F)cc3)c12
outcome [11]: inactive | Potency [1]: inactive | Potency [2]: inactive

O=C(NOCC(O)CO)c1cc(Br)c(F)c(F)c1Nc1ccc(I)cc1F (configuration not stated)
Potency [1]: inactive | Potency [2]: inactive | Potency [7]: inactive | activity change, negative = inhibition [8]: -16.5%

COc1ccc(NC(=O)/C=C/c2ccc(Cl)cc2)cc1
Potency [1]: inactive | Potency [2]: inactive

N=c1ccn2c(n1)O[C@H]1[C@@H](O)[C@@H](CO)O[C@H]12
Potency [1]: inactive | Potency [2]: inactive | Potency [7]: inactive | Potency [8]: 10 µM (active)

CN1CCc2c(n(Cc3ccc(C(=O)NO)cc3)c3ccccc23)C1
Potency [1]: inactive | Potency [2]: inactive | Potency [7]: 31.6 µM (active)

CNC(=O)[C@H](Cc1ccccc1)NC(=O)[C@H](CC(C)C)[C@H](CSc1cccs1)C(=O)NO
Potency [1]: inactive | Potency [2]: inactive | Potency [7]: inactive | activity change, negative = inhibition [8]: -35.2%

CC1(C)Oc2cc3oc(-c4cc(O)cc(O)c4)cc3cc2CC1O (configuration not stated)
Potency [1]: inactive | Potency [2]: inactive

CC(C(=O)O)c1ccc(-c2ccccc2)c(F)c1 (configuration not stated)
activity change, negative = inhibition ([14]; at 57.5 µM (top of the series)): 7.18% (inactive) | max response ([14]; measured here: cell count channel max response): 15.4% | max response ([14]; measured here: lipid channel max response): 28.2% | parasite growth, % of DMSO control [15]: 86.5% | parasite growth remaining, % of DMSO control (lower = more inhibition) [16]: 95.5% | parasite growth, % of control (lower = inhibition) [17]: 114% | Potency [1]: inactive | Potency [4]: inactive | outcome [5]: inactive | Potency [13]: inactive | outcome [6]: inactive | Potency [7]: inactive | Potency [8]: inactive | activity change, negative = inhibition [8]: -16.8%

COc1ccc(CN2CCc3cc(OC)c(OC)cc3C2)cc1O
Potency [1]: inactive | Potency [2]: inactive

O=C(CCCCCCC(=O)Nc1ccc([C@H]2O[C@@H](CSc3nc(-c4ccccc4)c(-c4ccccc4)o3)C[C@@H](c3ccc(CO)cc3)O2)cc1)NO
Potency [1]: inactive | Potency [2]: inactive | activity change, negative = inhibition [8]: 1.44% [at 11.3 µM]

Cn1cnc(=N)c2[nH]cnc21
Potency [1]: inactive | Potency [2]: inactive | Potency [7]: inactive | activity change, negative = inhibition [8]: -0.211% [at 114 µM]

CC[C@H](C)C(=O)O[C@H]1CCC=C2C=C[C@H](C)[C@H](CC[C@@H]3C[C@@H](O)CC(=O)O3)[C@H]21
outcome [11]: inactive | Potency [1]: inactive | Potency [18]: inactive | Potency [7]: inactive | activity change, negative = inhibition [8]: -51.5% | Potency [9]: inactive

CCc1cccc(CC)c1NC(=O)N1Cc2[nH]nc(NC(=O)c3ccc(N4CCN(C)CC4)cc3)c2C1
Potency [1]: inactive | Potency [2]: inactive | Potency [7]: inactive

Brc1c(Br)c(Br)c2[nH]cnc2c1Br
outcome [11]: inactive | Potency [1]: inactive | Potency [2]: inactive

COc1cc(C=CC(=O)O)ccc1O
Potency [1]: inactive | Potency [2]: inactive

O=C(O)c1c(Cl)c(Cl)c(Cl)c(Cl)c1-c1c2cc(I)c(=O)c(I)c-2oc2c(I)c(O)c(I)cc12
Potency [1]: inactive | Potency [4]: inactive | outcome [5]: inactive | Potency [13]: inactive | Potency [7]: inactive
